Our source for the outcome, activation and potentiation values is PubChem BioAssay.

For some of these results: Results with a measured potency or affinity are listed apart. The source made the active and inactive calls.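 The calls were made as follows, unless noted: active = calcium signal cut by more than 3 SD below the full-agonist control yet still positive, in both repeats and the earlier primary screen; inactive = the rest.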

In experiment [1] the test system is TRPC4 beta (transient receptor potential cation channel C4), mouse. Kind of experiment: TRPC4 cation channel opening, retest – cell-based, Fluo4 calcium, HEK293 TRPC4beta/mu-opioid, duplicates, 10 µM, confirmation (AID 2426;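 active = fluorescence ratio normalized to control raised more than 50% in primary screen plus both repeat runs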;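 as to activation: percent rise of integrated ratio over buffer wells lacking compound which define 0%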). The note with it: Fluo4 calcium fluorescence, at 10 µM; active compounds read high.
The subject of experiment [2] is transient receptor potential cation channel C4 beta (TRPC4), mouse. Kind of experiment: TRPC4 cation channel opening, second retest – cell-based, second round, Fluo4, HEK293 TRPC4beta/mu-opioid, 1 µM, confirmation (AID 2461;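 active = primary screen active and over 50% activation in each of two duplicate runs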;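 as to activation: 0% = wells without test compound as baseline of integrated fluorescence ratio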). The conditions noted are these: Fluo4 calcium fluorescence, at 1 µM; active compounds read high.
Experiment [3] concerns TRPC4 (transient receptor potential cation channel C4 beta), mouse. Kind of experiment: potentiation of DAMGO EC20 TRPC4 response – cell-based, second round, Fluo-4, HEK293 TRPC4beta/mu-opioid, 1 µM, confirmation (AID 2554;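 active = primary screen hit whose fluorescence ratio, in both repeats, exceeds the weak agonist control mean by 3 SD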). The note with it: DAMGO EC20, Fluo-4 calcium flux, at 1 µM; active compounds read high.
In experiment [4] the test system is TRPC4 beta (transient receptor potential cation channel C4), mouse. In words: potentiation of DAMGO EC20 TRPC4 response – cell-based, Fluo-4, HEK293 TRPC4beta/mu-opioid, confirmation (AID 2555;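 active = primary screen hit whose calcium fluorescence ratio, in both repeats, exceeds the weak agonist control mean by 3 SD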). The note with it: DAMGO EC20, Fluo-4 calcium flux, at 10 µM; active compounds read high. On the technique in general: Calcium flux is commonly read through the fluorescence of an indicator in the cells.

Experiment [5] has as its target Short transient receptor potential channel 4 (Mus musculus) (UniProt Q9QUQ5). In words: blockers of DAMGO-evoked TRPC4 calcium flux – cell-based, Fluo4, HEK293 TRPC4beta/mu-opioid, confirmation (AID 2636). The note with it: at 10 µM; active compounds read high.
The target is the same in experiment [6]. In words: blockers of DAMGO-evoked TRPC4 calcium flux – cell-based, second round, Fluo4, HEK293 TRPC4beta/mu-opioid, 1 µM, confirmation (AID 2637;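 active = calcium signal ratio cut to more than 3 SD under the fully stimulated control mean yet still positive, in both repeats and the primary screen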). The note with it: at 1 µM; active compounds read high.
The target is the same in experiment [7]. Kind of experiment: potentiation of DAMGO-evoked TRPC4 calcium signal – cell-based, HEK293 TRPC4/mu-opioid, Fluo-4 calcium, EC20 DAMGO, dose response (AID 434941;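 active = earlier screen potentiator hit that boosts the TRPC4 ion channel at some dose, with a dose response; inactive = no potentiation, no dose response, or not a prior hit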;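 also: calcium entry triggered by an EC20 dose of DAMGO at the co-expressed mu-opioid receptor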).
Experiment [8] shares this target. Kind of experiment: block of DAMGO-driven TRPC4 calcium entry – cell-based, HEK293 TRPC4/mu-opioid, Fluo-4 calcium, dose response (AID 434942;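 active = primary screen inhibitor hit that blocks the TRPC4 channel at some tested dose, yielding a dose curve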).
The target of experiment [9] is Short transient receptor potential channel 6 (Mus musculus) (UniProt Q61143). Kind of experiment: TRPC6 blockade by TRPC4 inhibitor hits – cell-based, HEK293, membrane potential dye, duplicate, selectivity assay for TRPC4 inhibitor project, confirmation (AID 434948;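 active = active in primary screen and both duplicates, each dropping signal beyond three positive-control SD with fluorescence still positive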). The note with it: HEK293 TRPC6, membrane potential dye fluorescence, at 10 µM, stimulated with maximal-effect acetylcholine; active compounds read high.
Sequence of Short transient receptor potential channel 6 (Mus musculus) (Q61143 whole entry, looked up): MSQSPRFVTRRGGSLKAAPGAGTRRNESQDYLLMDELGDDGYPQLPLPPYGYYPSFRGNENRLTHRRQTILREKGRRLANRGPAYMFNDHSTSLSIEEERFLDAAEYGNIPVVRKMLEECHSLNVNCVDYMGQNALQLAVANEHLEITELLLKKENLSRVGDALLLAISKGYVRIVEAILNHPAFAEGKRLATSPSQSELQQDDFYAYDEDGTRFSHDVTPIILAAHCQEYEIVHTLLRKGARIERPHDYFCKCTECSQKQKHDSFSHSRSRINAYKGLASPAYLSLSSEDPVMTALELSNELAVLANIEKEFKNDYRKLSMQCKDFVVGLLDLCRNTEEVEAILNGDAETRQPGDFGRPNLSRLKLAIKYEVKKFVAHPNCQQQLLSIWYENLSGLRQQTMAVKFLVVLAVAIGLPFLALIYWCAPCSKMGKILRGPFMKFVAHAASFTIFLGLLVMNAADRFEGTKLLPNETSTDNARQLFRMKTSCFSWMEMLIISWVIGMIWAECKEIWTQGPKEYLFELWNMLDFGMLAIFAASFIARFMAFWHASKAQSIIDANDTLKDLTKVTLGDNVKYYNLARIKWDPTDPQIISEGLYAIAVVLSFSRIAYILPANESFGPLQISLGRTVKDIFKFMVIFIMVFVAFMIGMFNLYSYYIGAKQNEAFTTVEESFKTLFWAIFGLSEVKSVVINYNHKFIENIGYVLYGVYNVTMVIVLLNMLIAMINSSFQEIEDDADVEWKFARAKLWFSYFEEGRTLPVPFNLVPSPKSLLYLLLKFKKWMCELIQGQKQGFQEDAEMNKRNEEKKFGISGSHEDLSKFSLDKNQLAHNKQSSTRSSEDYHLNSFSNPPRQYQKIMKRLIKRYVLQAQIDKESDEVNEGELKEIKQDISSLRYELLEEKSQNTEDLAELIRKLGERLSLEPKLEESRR

Experiment [10] shares this target. In words: TRPC6 opening by TRPC4 activator hits – cell-based, HEK293, membrane potential dye, duplicate, selectivity assay for TRPC4 activator project, confirmation (AID 434950;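 active = membrane potential signal rise above negative control mean plus 3 SD in both duplicates, also active in the earlier TRPC4 screen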;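 as to activation: 0% = buffer only wells and 100% = acetylcholine maximal-effect wells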). The conditions noted are these: HEK293 TRPC6, membrane potential fluorescence, at 10 µM; activation: active compounds read high; outcome: activation.
The target is the same in experiment [11]. Kind of experiment: positive modulators of mouse TRPC6 channel – HEK293 cells, membrane potential dye, duplicate, selectivity assay for TRPC4 potentiator project, confirmation (AID 434952;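 active = compound raising the membrane signal above positive-control mean plus 3 SD in both repeats, and a primary screen hit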). The conditions noted are these: HEK293 TRPC6, membrane potential dye fluorescence, at 10 µM, maximal acetylcholine added after compound; active compounds read high.
The target in experiment [12] is Short transient receptor potential channel 4 (Mus musculus) (UniProt Q9QUQ5). In words: calcium flux activators in TRPC4/5HT1a cells, counter-screen for TRPC4 activator project, cell-based, second counter screen, HEK293 TRPC4/5HT1a, Fluo-4 (AID 434977;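 active = calcium signal rise above buffer-control mean plus 5 SD in both duplicates, and also a hit in the primary screen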;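 also: plate controls were assay buffer for no effect and maximal serotonin response for full effect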). The note with it: Fluo-4 calcium flux, at 10 µM; active compounds read high.
Sequence of Short transient receptor potential channel 4 (Mus musculus) (Q9QUQ5 whole entry, looked up): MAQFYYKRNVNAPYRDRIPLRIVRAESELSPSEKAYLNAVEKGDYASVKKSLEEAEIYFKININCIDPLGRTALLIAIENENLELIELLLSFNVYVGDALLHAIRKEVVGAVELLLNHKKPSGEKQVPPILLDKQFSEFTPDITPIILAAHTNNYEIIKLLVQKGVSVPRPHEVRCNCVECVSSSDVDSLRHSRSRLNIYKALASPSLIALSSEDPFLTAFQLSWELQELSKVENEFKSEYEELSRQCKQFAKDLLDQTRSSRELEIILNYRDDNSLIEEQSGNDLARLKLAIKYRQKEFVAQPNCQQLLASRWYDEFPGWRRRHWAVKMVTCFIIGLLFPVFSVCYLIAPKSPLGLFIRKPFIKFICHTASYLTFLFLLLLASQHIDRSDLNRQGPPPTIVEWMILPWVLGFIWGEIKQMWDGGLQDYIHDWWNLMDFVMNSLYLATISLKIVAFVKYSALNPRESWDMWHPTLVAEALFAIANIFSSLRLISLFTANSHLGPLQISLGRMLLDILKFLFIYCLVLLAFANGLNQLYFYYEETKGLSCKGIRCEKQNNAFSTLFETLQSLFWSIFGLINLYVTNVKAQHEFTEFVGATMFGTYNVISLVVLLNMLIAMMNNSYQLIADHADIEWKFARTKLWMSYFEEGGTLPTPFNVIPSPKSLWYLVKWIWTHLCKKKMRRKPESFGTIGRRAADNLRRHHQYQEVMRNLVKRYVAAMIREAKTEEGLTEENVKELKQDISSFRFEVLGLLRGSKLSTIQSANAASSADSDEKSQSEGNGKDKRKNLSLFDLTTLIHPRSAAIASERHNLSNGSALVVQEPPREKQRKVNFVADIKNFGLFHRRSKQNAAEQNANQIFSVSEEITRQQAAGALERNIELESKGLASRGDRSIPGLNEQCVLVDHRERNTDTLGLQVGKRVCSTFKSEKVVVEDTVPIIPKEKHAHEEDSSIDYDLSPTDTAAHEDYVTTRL
A short description of experiment [13]: serotonin-gated TRPC4 signal block – cell-based, second counter screen, HEK293 TRPC4/5HT1a, Fluo-4, counter-screen for TRPC4 inhibitor project, confirmation (AID 434978;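 active = primary screen active whose calcium signal fell more than 3 SD beyond the full-serotonin control mean in both duplicate plates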;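 also: serotonin given first at submaximal then at maximal dose after compound preincubation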). The note with it: Fluo-4 calcium flux, at 10 µM, serotonin added to trigger calcium flux; active compounds read high. A general note: A counterscreen serves to expose hits that act by an unwanted route or on another target.

The subject of experiment [14] is TRPC4 (mouse), co-expressed with 5HT1a in HEK293. In words: enhancement of serotonin-evoked TRPC4 response – cell-based, second counter screen, HEK293 TRPC4/5HT1a, Fluo-4, counter-screen for TRPC4 potentiator project, confirmation (AID 434979;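 active = signal rise over 3 SD above mean of control wells given weak agonist, in both repeats and first screen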). The conditions noted are these: Fluo-4 calcium flux, at 10 µM, serotonin added at its EC20 dose; active compounds read high.
The nature of experiment [15]: nonspecific calcium rise without TRPC4 – cell-based, HEK293 mu-opioid receptor line, counter-screen for TRPC4 activator project, confirmation (AID 449723;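 active = hit in primary screen, with calcium signal over 5 SD above buffer well mean in both duplicates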;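 also: counter screen cells carry the mu-opioid receptor alone and lack TRPC4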). The note with it: HEK293 mu-opioid cells, Fluo-4 calcium fluorescence, at 10 µM; active compounds read high.
Experiment [16] can be described thus: nonspecific potentiation of DAMGO calcium response – cell-based, HEK293 mu-opioid receptor line, counter-screen for TRPC4 allosteric potentiator project, confirmation (AID 449724;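 active = calcium signal rise more than 3 SD above the low-dose agonist control mean, in both duplicate plates and the primary screen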;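 also: HEK293 cells carrying mu-opioid receptor only with no TRPC4 channel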). The conditions noted are these: HEK293 mu-opioid receptor cells, Fluo-4 calcium flux, at 10 µM, compound added before EC20 DAMGO stimulus; active compounds read high.
Experiment [17] can be described thus: nonspecific flux increase, KCNQ1-free cells – parental CHO cells, counter-screen for KCNQ1 potentiator project (AID 493006;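 active = duplicate-averaged activation above buffer control mean plus 5 SD of those controls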;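 as to activation: fluorescence ratio of max minus min over baseline after K+ and Tl+ depolarization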). The note with it: parental CHO-K1 cells, FluxOR thallium flux, at 10 µM; active compounds read high.
In experiment [18] the target is Potassium voltage-gated channel subfamily KQT member 1 (Homo sapiens) (UniProt P51787). In words: enhancement of KCNQ1 channel thallium flux – FluxOR thallium flux, CHO cells, duplicates, confirmation (AID 493007;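 active = potentiation averaged over duplicate wells exceeding buffer-only control mean by more than 3 SD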;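 as to outcome: cells depolarized by a potassium plus thallium sulfate stimulus after compound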;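 as to potentiation: 0% = buffer-only wells and 100% = R-L3 activator control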). The note with it: KCNQ1 cell line, FluxOR thallium flux fluorescence, at 10 µM; active compounds read high, % of reference activator effect, buffer zero.
Sequence of Potassium voltage-gated channel subfamily KQT member 1 (Homo sapiens) (P51787 whole entry, looked up): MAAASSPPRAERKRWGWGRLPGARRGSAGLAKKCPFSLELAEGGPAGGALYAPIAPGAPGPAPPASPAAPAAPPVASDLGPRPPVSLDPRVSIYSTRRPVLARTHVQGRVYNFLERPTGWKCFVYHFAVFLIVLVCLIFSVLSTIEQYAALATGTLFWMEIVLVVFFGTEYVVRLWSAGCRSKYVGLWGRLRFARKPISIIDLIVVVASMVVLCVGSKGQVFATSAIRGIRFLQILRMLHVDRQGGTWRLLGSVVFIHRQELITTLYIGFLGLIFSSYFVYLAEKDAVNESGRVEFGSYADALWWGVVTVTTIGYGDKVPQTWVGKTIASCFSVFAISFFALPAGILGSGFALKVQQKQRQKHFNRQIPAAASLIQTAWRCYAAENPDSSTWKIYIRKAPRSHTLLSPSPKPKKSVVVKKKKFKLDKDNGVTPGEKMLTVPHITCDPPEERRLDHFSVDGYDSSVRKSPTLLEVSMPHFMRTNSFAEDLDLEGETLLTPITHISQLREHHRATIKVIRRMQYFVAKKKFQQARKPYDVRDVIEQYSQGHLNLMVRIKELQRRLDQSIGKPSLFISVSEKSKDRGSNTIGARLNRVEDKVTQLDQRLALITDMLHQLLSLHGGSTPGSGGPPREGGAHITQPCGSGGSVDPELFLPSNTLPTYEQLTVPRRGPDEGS
The target in experiment [19] is Potassium voltage-gated channel subfamily KQT member 2 (Rattus norvegicus) (UniProt O88943). Kind of experiment: KCNQ2 thallium flux enhancement – KCNQ2-CHO-K1 cells, selectivity assay for KCNQ1 potentiator project (AID 493009;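 active = mean duplicate potentiation above the buffer control mean plus 5 SD of buffer wells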;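 also: assay conditions were tuned for KCNQ1 rather than KCNQ2 modulators; signal is max minus min fluorescence divided by baseline after thallium stimulus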). The note with it: FluxOR thallium flux fluorescence, at 10 µM; active compounds read high, scaled: buffer 0, activator control 100.
Sequence of Potassium voltage-gated channel subfamily KQT member 2 (Rattus norvegicus) (O88943 whole entry, looked up): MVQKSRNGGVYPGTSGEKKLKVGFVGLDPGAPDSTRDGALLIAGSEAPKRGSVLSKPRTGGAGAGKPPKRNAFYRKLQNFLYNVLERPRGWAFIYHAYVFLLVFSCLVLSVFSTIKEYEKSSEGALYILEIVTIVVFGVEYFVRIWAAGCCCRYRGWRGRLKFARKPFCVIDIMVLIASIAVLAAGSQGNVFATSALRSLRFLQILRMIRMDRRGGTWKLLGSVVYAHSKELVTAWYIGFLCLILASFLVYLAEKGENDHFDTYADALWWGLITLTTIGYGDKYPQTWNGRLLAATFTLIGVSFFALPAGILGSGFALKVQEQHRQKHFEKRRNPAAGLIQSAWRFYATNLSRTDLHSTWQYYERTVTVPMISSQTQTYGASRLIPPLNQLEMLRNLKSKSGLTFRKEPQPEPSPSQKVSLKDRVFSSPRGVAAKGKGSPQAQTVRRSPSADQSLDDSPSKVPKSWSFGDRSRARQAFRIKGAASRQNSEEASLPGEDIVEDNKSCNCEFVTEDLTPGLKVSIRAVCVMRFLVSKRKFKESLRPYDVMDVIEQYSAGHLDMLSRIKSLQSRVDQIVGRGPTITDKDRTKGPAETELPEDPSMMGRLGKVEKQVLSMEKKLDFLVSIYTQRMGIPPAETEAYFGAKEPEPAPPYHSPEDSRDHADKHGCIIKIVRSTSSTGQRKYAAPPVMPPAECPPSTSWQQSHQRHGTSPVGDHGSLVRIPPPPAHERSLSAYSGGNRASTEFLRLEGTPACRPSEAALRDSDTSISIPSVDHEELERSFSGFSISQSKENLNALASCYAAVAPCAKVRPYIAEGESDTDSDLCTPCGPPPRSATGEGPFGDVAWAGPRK
Experiment [20] deals with Potassium voltage-gated channel subfamily KQT member 1 (Homo sapiens) (UniProt P51787). In words: KCNQ1 activators by electrophysiology – IonWorks patch clamp, KCNQ1-CHO cells, orthogonal assay for KCNQ1 potentiator project, confirmation (AID 493184;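 active = current rise at least 3 SD above the untreated control mean in each of two repeat wells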). The conditions noted are these: automated patch clamp current, at 10 µM; active compounds read high.

For `CCCc1ccc(OCC(=O)NNC(=S)NC(=O)c2ccco2)cc1`, the result in experiment [1], in [2], in experiment [3], in experiment [4], in experiment [5] and in [6] was inactive. Moreover, the result in [7], in experiment [8], in experiment [9], in experiment [10], in experiment [11] and in [13] was inactive. The result in experiment [14], in experiment [15], in [16] and in [20] was inactive. For the same molecule, the activation in [12] was 46.5% (active); in [17], 164% (active). Moreover, the potentiation was 79.5% (active) in [18] and 216% (active) in experiment [19].
In the case of `CC1(c2ccc(Cl)cc2Cl)OCC(Cn2ccnc2)O1` (configuration not stated), the figures for the activation in experiment [1], in [10] and in [12] were 89% (active), 48.5% (active) and 19.9% (active), respectively. In addition, the outcome in experiment [2], in experiment [3], in experiment [4], in experiment [5], in experiment [6] and in [7] was inactive. Further, the outcome in experiment [8], in experiment [9], in [11], in experiment [13], in [14] and in [15] was inactive. In addition, the result in experiment [16] was inactive.
On to `Cc1csc2c(N3CCN(C(=S)Nc4ccc(F)cc4F)CC3)ncnc12`, for which the activation in experiment [1] is 126% (active); in [12], 40.5% (active). Also, the outcome in experiment [2], in experiment [3], in experiment [4], in [5], in experiment [6] and in [7] was inactive. Moreover, the result in experiment [8], in [9], in experiment [10], in experiment [11], in experiment [13] and in [14] was inactive. In addition, the result in experiment [15] and in experiment [16] was inactive.
`CCCOc1ccc(C(=O)NNC(=S)NC(=O)c2cccs2)cc1`: the activation is 104% (active) in experiment [1], 71.2% (active) in [12], 22.6% (active) in experiment [15] and 139% (active) in [17]. Further, the outcome in experiment [2], in experiment [3], in [4], in [5], in experiment [6] and in experiment [7] was inactive. In addition, the result in experiment [8], in experiment [9], in experiment [10], in experiment [11], in experiment [13] and in [14] was inactive. The outcome in [16] and in [20] was inactive. For the same molecule, the potentiation is 135% (active) in [18] and 275% (active) in experiment [19].
Take `OCCN1CCN(Cc2cc(Br)cc(Br)c2O)CC1`: the activation in [1] is 199% (active); in experiment [2] it was 170% (active); in experiment [10], 32% (active); in experiment [12], 85.4% (active). Further, the result in experiment [3], in [4], in [5], in [6], in experiment [7] and in experiment [8] was inactive. Moreover, the call in experiment [9], in [11], in [13], in experiment [14], in [15] and in [16] was inactive. Further, the outcome in experiment [17], in [18], in experiment [19] and in [20] was inactive.
On to `CCCOc1ccc(C(=O)NNC(=S)NC(=O)c2ccco2)cc1`, for which the activation in experiment [1] is 223% (active); in experiment [10] it was 38.5% (active); in [12], 143% (active); in [15], 61.8% (active); in [17] it was 195% (active). Besides, the result in [2], in [3], in [4], in experiment [5], in experiment [6] and in experiment [7] was inactive. The outcome in experiment [8], in experiment [9], in [11], in [13], in experiment [14] and in experiment [16] was inactive. The result in experiment [20] was inactive. Besides, the values for the potentiation in experiment [18] and in experiment [19] were 212% (active) and 340% (active), respectively.
